Common to all, as to test: DAPPL (digital affinity profiling via proximity ligation, sequencing); 10 mM Tris-HCl pH 7.5, 50 mM NaCl, 1 mM DTT, 4% glycerol, room temperature, 30 min; GST-TFs on glutathione beads, 16-mer random dsDNA library, 0.1% formaldehyde crosslink after washing; high values mean tight binding
What all share (conditions): protein: recombinant; tags: N-terminal GST; dsDNA, one strand shown

For one experiment, the target named is T1, ELK1 (Homo sapiens, UniProt P19419 1-428).
T1 sequence: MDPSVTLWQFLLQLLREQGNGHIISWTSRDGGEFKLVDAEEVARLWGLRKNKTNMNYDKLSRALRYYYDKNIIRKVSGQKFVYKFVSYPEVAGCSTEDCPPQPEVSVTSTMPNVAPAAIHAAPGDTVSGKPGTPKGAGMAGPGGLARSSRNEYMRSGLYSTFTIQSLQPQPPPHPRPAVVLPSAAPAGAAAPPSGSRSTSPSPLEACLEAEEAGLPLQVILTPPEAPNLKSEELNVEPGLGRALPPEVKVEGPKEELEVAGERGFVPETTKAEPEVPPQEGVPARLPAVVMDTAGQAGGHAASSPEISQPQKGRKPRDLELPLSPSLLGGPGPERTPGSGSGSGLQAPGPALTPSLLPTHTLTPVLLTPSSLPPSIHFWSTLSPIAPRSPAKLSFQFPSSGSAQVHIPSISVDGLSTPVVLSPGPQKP
Summed up: (§1)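 GST fusions of human transcription factors were expressed in yeast and captured with glutathione beads. Once given DNA barcodes and pooled alongside a tag-only sample, they were incubated for 30 min at room temperature with 200 nmole of a random double-stranded 16-mer DNA library in Tris/NaCl/DTT/glycerol buffer, then washed, crosslinked (0.1% formaldehyde), proximity-ligated, PCR-amplified and sequenced on an Illumina NextSeq500. The binding signal of each hexamer is its read frequency for a factor divided by its frequency for the tag-only sample.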

The next experiment concerns the target T2, GABPA (Homo sapiens, UniProt Q06546 1-454).
T2 sequence: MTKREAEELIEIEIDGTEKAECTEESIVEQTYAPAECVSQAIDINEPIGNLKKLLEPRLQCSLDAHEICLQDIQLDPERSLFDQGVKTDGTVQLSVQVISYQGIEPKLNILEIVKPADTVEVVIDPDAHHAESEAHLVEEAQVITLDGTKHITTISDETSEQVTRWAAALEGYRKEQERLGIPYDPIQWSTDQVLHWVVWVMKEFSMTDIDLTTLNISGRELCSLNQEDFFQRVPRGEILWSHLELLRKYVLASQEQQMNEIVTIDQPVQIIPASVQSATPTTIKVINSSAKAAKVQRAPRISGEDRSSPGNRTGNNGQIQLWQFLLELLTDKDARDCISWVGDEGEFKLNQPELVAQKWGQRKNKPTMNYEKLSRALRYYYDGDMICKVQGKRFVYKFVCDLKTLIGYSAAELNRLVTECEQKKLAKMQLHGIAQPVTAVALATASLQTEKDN
Summed up: as §1

The target in a further experiment is T3, ERG (Homo sapiens, UniProt P11308 1-479).
T3 sequence: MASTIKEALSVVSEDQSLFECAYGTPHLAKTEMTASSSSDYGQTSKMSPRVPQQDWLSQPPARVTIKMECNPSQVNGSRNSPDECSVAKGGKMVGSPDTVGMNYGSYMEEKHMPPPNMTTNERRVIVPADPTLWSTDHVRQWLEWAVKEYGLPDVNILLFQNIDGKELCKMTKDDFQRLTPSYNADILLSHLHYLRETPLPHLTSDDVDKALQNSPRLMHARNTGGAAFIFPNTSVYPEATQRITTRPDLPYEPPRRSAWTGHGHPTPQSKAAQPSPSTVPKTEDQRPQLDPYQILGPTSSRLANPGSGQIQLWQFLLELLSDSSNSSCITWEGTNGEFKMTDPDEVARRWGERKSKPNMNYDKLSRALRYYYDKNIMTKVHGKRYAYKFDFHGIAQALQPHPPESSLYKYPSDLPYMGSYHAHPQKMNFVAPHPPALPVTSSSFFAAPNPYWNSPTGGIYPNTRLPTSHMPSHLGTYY
Summed up:
as §1

A further experiment has as its target ELF1 (Homo sapiens, UniProt P32519 1-619). Summed up: as §1
The next experiment concerns the target T4, EHF (Homo sapiens, UniProt Q9NZC4 1-300).
T4 sequence: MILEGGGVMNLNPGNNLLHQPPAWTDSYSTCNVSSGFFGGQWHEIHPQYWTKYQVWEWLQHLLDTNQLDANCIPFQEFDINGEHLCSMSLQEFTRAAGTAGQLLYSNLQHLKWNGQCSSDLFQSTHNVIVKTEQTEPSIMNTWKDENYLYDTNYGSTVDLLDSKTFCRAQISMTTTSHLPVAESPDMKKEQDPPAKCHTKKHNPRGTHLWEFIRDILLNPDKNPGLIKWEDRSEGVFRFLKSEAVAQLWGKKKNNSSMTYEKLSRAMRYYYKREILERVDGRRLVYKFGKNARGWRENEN
The procedure, abridged:
as §1

For another experiment, the target named is T5, FEV (Homo sapiens, UniProt Q99581 1-238).
T5 sequence: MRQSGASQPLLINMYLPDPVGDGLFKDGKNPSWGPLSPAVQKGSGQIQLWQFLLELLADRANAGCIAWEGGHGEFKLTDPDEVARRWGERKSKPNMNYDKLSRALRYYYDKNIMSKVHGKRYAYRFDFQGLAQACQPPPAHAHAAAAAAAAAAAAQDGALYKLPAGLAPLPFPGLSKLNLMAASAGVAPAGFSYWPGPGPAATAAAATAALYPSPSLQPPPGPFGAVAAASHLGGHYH
Summed up: as §1

The target of the next experiment is ETV5 (Homo sapiens, UniProt P41161 1-510). Summed up:
as §1

The target in a further experiment is ELF4 (Homo sapiens, UniProt Q99607 1-663). Summed up:
as §1

The target in a further experiment is T6, ELK4 (Homo sapiens, UniProt P28324-2 1-405).
T6 sequence: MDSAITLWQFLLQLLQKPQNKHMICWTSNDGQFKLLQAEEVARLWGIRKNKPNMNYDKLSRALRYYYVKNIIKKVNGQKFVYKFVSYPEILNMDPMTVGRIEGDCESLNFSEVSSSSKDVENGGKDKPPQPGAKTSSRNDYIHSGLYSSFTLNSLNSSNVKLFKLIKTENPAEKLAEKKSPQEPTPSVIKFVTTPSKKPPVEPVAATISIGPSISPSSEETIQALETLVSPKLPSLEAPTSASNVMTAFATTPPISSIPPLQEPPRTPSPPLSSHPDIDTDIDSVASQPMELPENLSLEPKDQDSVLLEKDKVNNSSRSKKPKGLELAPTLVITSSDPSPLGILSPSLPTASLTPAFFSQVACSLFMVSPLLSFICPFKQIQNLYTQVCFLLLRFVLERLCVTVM
The procedure, abridged:
as §1

ELF4, sequence (Q99607 whole entry): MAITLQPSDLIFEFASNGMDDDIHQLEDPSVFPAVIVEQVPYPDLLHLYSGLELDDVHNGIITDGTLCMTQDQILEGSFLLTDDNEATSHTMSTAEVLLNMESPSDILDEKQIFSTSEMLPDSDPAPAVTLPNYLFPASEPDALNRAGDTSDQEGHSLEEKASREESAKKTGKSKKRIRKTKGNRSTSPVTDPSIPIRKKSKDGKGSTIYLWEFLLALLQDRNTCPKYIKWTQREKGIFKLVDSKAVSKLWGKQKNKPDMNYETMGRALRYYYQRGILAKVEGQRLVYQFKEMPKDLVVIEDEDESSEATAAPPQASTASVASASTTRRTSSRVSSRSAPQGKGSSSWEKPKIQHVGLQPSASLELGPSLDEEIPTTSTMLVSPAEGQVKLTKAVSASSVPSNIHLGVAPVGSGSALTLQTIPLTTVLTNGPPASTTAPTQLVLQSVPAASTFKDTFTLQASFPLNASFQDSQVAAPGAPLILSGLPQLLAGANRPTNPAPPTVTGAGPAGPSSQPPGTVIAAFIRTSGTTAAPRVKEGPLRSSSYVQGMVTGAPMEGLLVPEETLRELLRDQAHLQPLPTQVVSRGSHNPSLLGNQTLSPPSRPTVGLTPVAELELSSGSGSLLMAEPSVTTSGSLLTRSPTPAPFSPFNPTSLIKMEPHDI
ELF1, sequence (P32519 whole entry): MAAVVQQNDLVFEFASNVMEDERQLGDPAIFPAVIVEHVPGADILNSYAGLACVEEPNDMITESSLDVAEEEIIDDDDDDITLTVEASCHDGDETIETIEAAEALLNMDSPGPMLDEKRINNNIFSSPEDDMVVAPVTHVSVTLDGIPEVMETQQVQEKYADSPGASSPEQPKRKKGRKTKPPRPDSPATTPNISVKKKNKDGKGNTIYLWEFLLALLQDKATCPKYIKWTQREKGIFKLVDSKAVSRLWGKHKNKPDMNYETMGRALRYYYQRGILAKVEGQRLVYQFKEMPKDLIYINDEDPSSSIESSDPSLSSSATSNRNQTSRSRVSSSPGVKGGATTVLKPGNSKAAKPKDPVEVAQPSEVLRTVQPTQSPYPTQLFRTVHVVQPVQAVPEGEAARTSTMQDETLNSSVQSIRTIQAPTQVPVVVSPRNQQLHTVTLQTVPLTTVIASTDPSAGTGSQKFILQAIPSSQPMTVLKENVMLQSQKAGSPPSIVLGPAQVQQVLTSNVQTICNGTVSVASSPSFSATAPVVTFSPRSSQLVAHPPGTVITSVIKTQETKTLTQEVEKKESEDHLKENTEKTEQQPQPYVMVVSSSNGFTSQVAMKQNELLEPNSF
ETV5, sequence (P41161 whole entry): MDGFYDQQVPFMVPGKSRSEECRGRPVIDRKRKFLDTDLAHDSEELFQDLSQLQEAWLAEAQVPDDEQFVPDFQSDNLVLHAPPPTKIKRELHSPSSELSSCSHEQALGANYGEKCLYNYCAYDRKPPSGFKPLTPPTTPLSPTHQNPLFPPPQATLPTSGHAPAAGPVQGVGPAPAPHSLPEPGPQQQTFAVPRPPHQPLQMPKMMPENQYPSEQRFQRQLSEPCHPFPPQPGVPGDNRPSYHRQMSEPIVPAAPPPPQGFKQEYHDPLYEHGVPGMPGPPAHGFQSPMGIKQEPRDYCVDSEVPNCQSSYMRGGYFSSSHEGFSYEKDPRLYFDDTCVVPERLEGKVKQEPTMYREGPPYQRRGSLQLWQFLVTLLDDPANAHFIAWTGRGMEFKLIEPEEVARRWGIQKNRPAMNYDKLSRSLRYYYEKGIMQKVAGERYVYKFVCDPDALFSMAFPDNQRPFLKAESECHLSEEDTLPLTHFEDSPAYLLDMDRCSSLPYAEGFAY

As for TCATGT, the binding signal with ELK1 is 1.17 fold enrichment (6-mer frequency, TF over GST control); in the experiment with GABPA, 1.11 fold enrichment (6-mer frequency, TF over GST control); with ERG, 1.1 fold enrichment (6-mer frequency, TF over GST control); with ELF1, 1.15 fold enrichment (6-mer frequency, TF over GST control); with EHF it was 1.02 fold enrichment (6-mer frequency, TF over GST control); with FEV, 1.05 fold enrichment (6-mer frequency, TF over GST control). The binding signal was 1.16 fold enrichment (6-mer frequency, TF over GST control) in the experiment with ETV5; 1.1 fold enrichment (6-mer frequency, TF over GST control) with ELF4; 1.08 fold enrichment (6-mer frequency, TF over GST control) with ELK4.
